Data on one molecule can be found in PubChem BioAssay (EPA / NIEHS).

As usually defined, the AC50 is the concentration giving half of the maximal activity seen.

The structures appear in SMILES notation. Active and inactive are the calls of the source. The calls were made as follows: active = hit-call score of the fitted dose curve at least 0.9, where 1 is the maximum; inactive = score below 0.9.

Common to all, as to details: mRNA level, 48 h; actives raise or lower the signal
Read-out in experiment [1]: Apolipoprotein A-V (APOA5) gene, APOA5 (gene 116519)
Briefly: LTEA_HepaRG_APOA5: Life Technologies and Expression Analysis (LTEA) Assay for Apolipoprotein A-V (APOA5) gene using HepaRG (AID 2283474). The essentials:
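Readout is APOA5 transcript level by qRT-PCR on Fluidigm dynamic arrays, normalized to three housekeeping genes. HepaRG cultures received chemicals for 48 h at up to 100 uM (half-log steps, 0.5% DMSO), with gain or loss scored relative to DMSO.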

Read-out in experiment [2]: Apoptosis regulator Bcl-2 (Homo sapiens) (UniProt P10415)
In words: LTEA_HepaRG_BCL2: Life Technologies and Expression Analysis (LTEA) Assay for Bcl-2 gene using HepaRG (AID 2283475).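 Also: BCL2 transcript by TaqMan qRT-PCR normalised to ACTB GAPDH and POLR2A.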 The essentials:
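Expression change of BCL2 mRNA in HepaRG after 48 h dosing, quantified by TaqMan qRT-PCR against three endogenous controls. Concentration-response used eight points up to 100 uM, vehicle 0.5% DMSO.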

Read-out in experiment [3]: Bcl-2 (BID) gene, BID (gene 637)
In words: LTEA_HepaRG_BID: Life Technologies and Expression Analysis (LTEA) Assay for Bcl-2 (BID) gene using HepaRG (AID 2283476). The essentials:
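Gain or loss of BID expression is fitted relative to 0.5% DMSO vehicle. Human HepaRG liver cells received a 48 h chemical exposure over an eight-point concentration range.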

Read-out in a further experiment: Caspase-3 (Homo sapiens) (UniProt P42574)
In words: LTEA_HepaRG_CASP3: Life Technologies and Expression Analysis (LTEA) Assay for cysteine-aspartic acid protease (CASP3) using HepaRG (AID 2283477). The essentials: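 Read-out is CASP3 mRNA level by TaqMan qRT-PCR in human HepaRG cells after 48 h chemical exposure. Eight half-log concentrations topping at 100 uM were tested in 0.5% DMSO; gain or loss was fitted relative to DMSO.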

Read-out in experiment [4]: Cytochrome P450 (CYP24A1), CYP24A1 (gene 1591)
In words: LTEA_HepaRG_CYP24A1: Life Technologies and Expression Analysis (LTEA) Assay for Cytochrome P450 (CYP24A1) using HepaRG (AID 2283478). In a few lines:
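HepaRG, 48 h chemical exposure, 8-pt half-log CRC from 100 uM, 0.5% DMSO vehicle, duplicates. Endpoint: CYP24A1 mRNA by Fluidigm TaqMan qRT-PCR, normalized ACTB/GAPDH/POLR2A; gain/loss fit vs DMSO.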

Read-out in experiment [5]: Cytochrome P450 (CYP1A2), CYP1A2 (gene 1544)
Briefly: LTEA_HepaRG_CYP1A2: Life Technologies and Expression Analysis (LTEA) Assay for Cytochrome P450 (CYP1A2) using HepaRG (AID 2283479). The essentials: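 CYP1A2 transcript induction or loss, quantified by Fluidigm qRT-PCR against three housekeeping genes, was fitted bidirectionally against 0.5% DMSO controls. Human HepaRG cells received eight half-log concentrations from 100 uM over 48 h.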

Read-out in experiment [6]: cysteine-aspartic acid protease (CASP8), CASP8 (gene 841)
In words: LTEA_HepaRG_CASP8: Life Technologies and Expression Analysis (LTEA) Assay for cysteine-aspartic acid protease (CASP8) using HepaRG (AID 2283480). The essentials: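 Differentiated human HepaRG cells, plated 48 h then switched to serum-free induction medium, were exposed in duplicate for 48 h to 8 half-log concentrations up to 100 uM in 0.5% DMSO. CASP8 mRNA was quantified by qRT-PCR, normalized to ACTB/GAPDH/POLR2A.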

Read-out in experiment [7]: Cytochrome P450 (CYP2B6), CYP2B6 (gene 1555)
In words: LTEA_HepaRG_CYP2B6: Life Technologies and Expression Analysis (LTEA) Assay for Cytochrome P450 (CYP2B6) using HepaRG (AID 2283481). In a few lines: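 HepaRG cells plated 48 h, switched to serum-free induction medium, then dosed 48 h (8 points, half-log from 100 uM, 0.5% DMSO). RNA isolated; CYP2B6 expression measured by qRT-PCR; gain or loss fitted relative to DMSO.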

Read-out in experiment [8]: Cytochrome P450 2C19 (Homo sapiens) (UniProt P33261)
Briefly: LTEA_HepaRG_CYP2C19: Life Technologies and Expression Analysis (LTEA) Assay for CYP2C19 using HepaRG (AID 2283482). In a few lines:
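Transcript levels of CYP2C19 were quantified by qRT-PCR after HepaRG cells were treated for 48 hours with test chemicals up to 100 uM (eight half-log concentrations, 0.5% DMSO vehicle). Gain or loss of signal was fitted relative to DMSO.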

Read-out in a further experiment: CYP2C8 (gene 1558)
In words: LTEA_HepaRG_CYP2C8: Life Technologies and Expression Analysis (LTEA) Assay for CYP2C8 using HepaRG (AID 2283483). The essentials:
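Differentiated human HepaRG cells were exposed for 48 h in serum-free induction medium to eight half-log concentrations up to 100 uM in 0.5% DMSO, in duplicate. CYP2C8 mRNA was measured by TaqMan qRT-PCR, normalized to ACTB, GAPDH and POLR2A, and fitted bidirectionally against DMSO.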

Read-out in another experiment: CYP2C9 (gene 1559)
In words: LTEA_HepaRG_CYP2C9: Life Technologies and Expression Analysis (LTEA) Assay for CYP2C9 using HepaRG (AID 2283484). The essentials: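 Differentiated human HepaRG cells were exposed 48 h in serum-free induction medium to eight half-log concentrations up to 100 uM in 0.5% DMSO. CYP2C9 mRNA was measured by qRT-PCR, normalized to ACTB, GAPDH and POLR2A, and fitted bidirectionally against DMSO.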

Read-out in a further experiment: CYP2E1 (gene 1571)
In words: LTEA_HepaRG_CYP2E1: Life Technologies and Expression Analysis (LTEA) Assay for CYP2E1 using HepaRG (AID 2283485). The essentials:
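Differentiated HepaRG cells were treated in duplicate for 48 h with chemicals in 0.5% DMSO, from 100 uM downward in half-log dilutions. RNA was then analysed by qRT-PCR for CYP2E1 induction or loss.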

Read-out in another experiment: CYP4A11 (gene 1579)
In words: LTEA_HepaRG_CYP4A11: Life Technologies and Expression Analysis (LTEA) Assay for CYP4A11 using HepaRG (AID 2283486). The essentials:
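HepaRG, 48 h chem exposure, 8 conc (100 uM top, half-log), 0.5% DMSO vehicle; qRT-PCR readout, housekeeping-gene normalized; bidirectional curve fit vs DMSO baseline.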

Read-out in experiment [9]: Cytochrome P450 3A4 (Homo sapiens) (UniProt P08684)
Briefly: LTEA_HepaRG_CYP3A4: Life Technologies and Expression Analysis (LTEA) Assay for CYP3A4 using HepaRG (AID 2283487). In a few lines: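 In a human hepatic line (HepaRG), duplicate wells were treated 48 h with up to 100 uM chemical in half-log dilutions. Endpoint: CYP3A4 mRNA induction or loss relative to 0.5% DMSO vehicle, by qRT-PCR.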

Read-out in experiment [10]: DNA damage-inducible transcript 3 (DDIT3), DDIT3 (gene 1649)
Briefly: LTEA_HepaRG_DDIT3: Life Technologies and Expression Analysis (LTEA) Assay for DNA damage-inducible transcript 3 (DDIT3) using HepaRG (AID 2283488). In a few lines: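 Changes in DDIT3 transcript, in either direction relative to 0.5% DMSO vehicle, were quantified by TaqMan qRT-PCR after 48 h chemical exposure of HepaRG cells at 8 concentrations, maximum 100 uM.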

Read-out in experiment [11]: Early growth response protein 1 (EGR1) transcription factor, EGR1 (gene 1958)
Briefly: LTEA_HepaRG_EGR1: Life Technologies and Expression Analysis (LTEA) Assay for Early growth response protein 1 (EGR1) transcription factor using HepaRG (AID 2283490). In a few lines: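 Differentiated human HepaRG cells in serum-free induction medium were exposed in duplicate for 48 h to eight concentrations (top 100 uM, half-log steps) in 0.5% DMSO. EGR1 mRNA was quantified by qRT-PCR, normalized to ACTB, GAPDH and POLR2A, and fitted bidirectionally versus DMSO.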

Read-out in experiment [12]: Ezrin (EZR), EZR (gene 7430)
In words: LTEA_HepaRG_EZR: Life Technologies and Expression Analysis (LTEA) Assay for Ezrin (EZR) using HepaRG (AID 2283491). The essentials: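 Gain or loss of EZR mRNA is scored relative to 0.5% DMSO in human HepaRG cultures treated 48 h with test chemicals in duplicate, eight half-log concentrations from 100 uM.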

Read-out in experiment [13]: Cytochrome P450 3A7 (Homo sapiens) (UniProt P24462)
Briefly: LTEA_HepaRG_CYP3A7: Life Technologies and Expression Analysis (LTEA) Assay for CYP3A7 using HepaRG (AID 2283492). In a few lines:
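Human HepaRG liver cells, 48 h post-plating, switched to serum-free induction medium and exposed in duplicate for 48 h. Dosing: 100 uM top, half-log dilutions, 8 points, 0.5% DMSO vehicle. Read-out: CYP3A7 mRNA, gain or loss fitted against DMSO baseline.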

Sequence of Cytochrome P450 3A4 (Homo sapiens) (P08684 whole entry, looked up): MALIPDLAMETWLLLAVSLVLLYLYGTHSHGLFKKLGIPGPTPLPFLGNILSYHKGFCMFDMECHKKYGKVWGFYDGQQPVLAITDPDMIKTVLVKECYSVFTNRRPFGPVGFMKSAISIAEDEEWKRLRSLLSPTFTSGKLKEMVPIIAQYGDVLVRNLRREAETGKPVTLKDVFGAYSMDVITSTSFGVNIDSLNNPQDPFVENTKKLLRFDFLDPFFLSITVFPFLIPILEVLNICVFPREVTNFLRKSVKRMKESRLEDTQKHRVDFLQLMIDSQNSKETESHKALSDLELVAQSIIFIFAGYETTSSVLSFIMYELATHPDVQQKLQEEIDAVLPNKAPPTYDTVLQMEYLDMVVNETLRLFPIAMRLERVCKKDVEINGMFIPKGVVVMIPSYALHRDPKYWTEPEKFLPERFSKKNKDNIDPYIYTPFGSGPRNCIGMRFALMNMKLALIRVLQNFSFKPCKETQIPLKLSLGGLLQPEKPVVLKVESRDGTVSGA
Sequence of Cytochrome P450 3A7 (Homo sapiens) (P24462 whole entry, looked up): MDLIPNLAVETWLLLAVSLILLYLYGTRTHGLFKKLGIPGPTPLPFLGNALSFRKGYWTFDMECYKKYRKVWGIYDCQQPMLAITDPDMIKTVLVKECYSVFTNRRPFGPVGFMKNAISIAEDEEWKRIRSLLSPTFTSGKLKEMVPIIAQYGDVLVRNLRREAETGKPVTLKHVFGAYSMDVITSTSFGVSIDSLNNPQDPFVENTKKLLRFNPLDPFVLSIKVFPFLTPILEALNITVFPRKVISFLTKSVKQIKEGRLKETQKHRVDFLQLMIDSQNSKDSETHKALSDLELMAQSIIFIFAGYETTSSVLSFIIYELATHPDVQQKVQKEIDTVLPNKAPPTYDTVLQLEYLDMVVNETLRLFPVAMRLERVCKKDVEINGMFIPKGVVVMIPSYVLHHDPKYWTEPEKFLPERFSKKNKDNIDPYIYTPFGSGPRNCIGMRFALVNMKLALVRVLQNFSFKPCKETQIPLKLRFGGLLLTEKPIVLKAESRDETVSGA
Sequence of Caspase-3 (Homo sapiens) (P42574 whole entry, looked up): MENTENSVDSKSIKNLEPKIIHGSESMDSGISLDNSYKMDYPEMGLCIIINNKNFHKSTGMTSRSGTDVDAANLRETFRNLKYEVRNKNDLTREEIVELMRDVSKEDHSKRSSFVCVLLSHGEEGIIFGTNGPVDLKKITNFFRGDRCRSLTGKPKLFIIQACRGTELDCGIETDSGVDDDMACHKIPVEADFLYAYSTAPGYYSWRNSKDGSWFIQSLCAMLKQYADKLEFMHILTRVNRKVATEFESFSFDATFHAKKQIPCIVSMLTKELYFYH
Sequence of Cytochrome P450 2C19 (Homo sapiens) (P33261 whole entry, looked up): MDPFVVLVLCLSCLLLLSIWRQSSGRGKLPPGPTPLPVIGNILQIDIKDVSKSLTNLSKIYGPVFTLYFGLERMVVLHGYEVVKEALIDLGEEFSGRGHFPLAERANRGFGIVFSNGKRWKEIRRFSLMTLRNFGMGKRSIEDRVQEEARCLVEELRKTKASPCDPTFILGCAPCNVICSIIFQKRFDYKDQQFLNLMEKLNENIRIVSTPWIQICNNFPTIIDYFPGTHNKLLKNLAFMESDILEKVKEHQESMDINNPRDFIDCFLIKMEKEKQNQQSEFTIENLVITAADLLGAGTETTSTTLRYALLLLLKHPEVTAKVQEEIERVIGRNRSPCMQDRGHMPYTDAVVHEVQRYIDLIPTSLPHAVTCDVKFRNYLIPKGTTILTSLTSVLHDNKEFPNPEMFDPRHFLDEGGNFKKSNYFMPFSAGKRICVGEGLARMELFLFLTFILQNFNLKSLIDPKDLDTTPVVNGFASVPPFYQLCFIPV
Sequence of Apoptosis regulator Bcl-2 (Homo sapiens) (P10415 whole entry, looked up): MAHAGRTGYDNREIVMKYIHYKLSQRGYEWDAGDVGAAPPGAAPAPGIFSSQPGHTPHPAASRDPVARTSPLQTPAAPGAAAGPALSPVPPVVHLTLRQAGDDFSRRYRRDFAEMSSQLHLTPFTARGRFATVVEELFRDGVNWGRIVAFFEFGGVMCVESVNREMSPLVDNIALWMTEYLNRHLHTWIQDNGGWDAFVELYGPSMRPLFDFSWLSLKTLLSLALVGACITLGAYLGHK

`c1cc[n+]2c(c1)-c1cccc[n+]1CC2`: the call (in [1]; in experiment [2]; in experiment [3]; with Caspase-3 (Homo sapiens); in experiment [4]; in [6]) was inactive. Besides, the call (in experiment [7]; in experiment [8]; with CYP2C8 (gene 1558); with CYP2C9 (gene 1559); in the experiment with CYP2E1 (gene 1571); with CYP4A11 (gene 1579)) was inactive. Besides, the outcome in experiment [9], in [10], in experiment [11], in [12] and in experiment [13] was inactive. The AC50 in experiment [5] is 12.4 µM (active).
